High-throughput results (PubChem BioAssay)
Sm TGR inh = blocks Schistosoma mansoni thioredoxin glutathione reductase; 360,000 tested, 3% active; Q962Y6; purified TGR, DTNB reduction, TNB absorbance 405 nm; AID 485364; Potency, µM (series often up to 114 µM), for the others: top-dose activity change, negative = inhibition, most hits filed as inhibitors; further: on the % scale 0 is the no-effect control and ±100 the full control effect; nearly all actives have a fitted effect of over 60% in size
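First, TGR (20 nM dispensed) and NADPH were mixed with compound. Second, a 15 min room-temperature incubation followed. Third, further NADPH and then DTNB were added to start the reaction. Finally, TNB absorbance was monitored kinetically.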
AmpC no deterg = inhibitors of E. coli AmpC beta-lactamase without detergent; AmpC nitrocefin hydrolysis, absorbance 480 nm, 0.0001% Triton; Potency, µM (series often up to 57.1 µM), without a hit: at the top dose activity change, negative = inhibition, usual class: inhibitors; 330,000 tested, 0.52% active;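 further: plate controls were no compound for no effect and no enzyme for full effect; nearly all actives have a fitted effect of over 20% in size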
Target sequence (P00811 whole entry, looked up): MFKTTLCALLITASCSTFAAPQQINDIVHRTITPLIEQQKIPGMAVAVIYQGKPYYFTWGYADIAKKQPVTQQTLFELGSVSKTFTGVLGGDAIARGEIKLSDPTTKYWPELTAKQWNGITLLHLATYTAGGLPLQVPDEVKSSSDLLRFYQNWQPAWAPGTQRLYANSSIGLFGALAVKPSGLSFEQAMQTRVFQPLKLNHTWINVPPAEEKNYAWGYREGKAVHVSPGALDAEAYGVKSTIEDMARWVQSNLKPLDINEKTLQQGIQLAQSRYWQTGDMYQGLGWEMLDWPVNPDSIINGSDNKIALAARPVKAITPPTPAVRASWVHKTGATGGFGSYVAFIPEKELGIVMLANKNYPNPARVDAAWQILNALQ
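20 mM phosphate pH 7.0 + 0.01% (detergent screen) or 0.0001% Triton X-100; 5.3 nM AmpC reagent; cpd preinc 15 min RT; nitrocefin (800 uM stock) to start; A480 q20 s × 4 min; Activity was normalised to no-enzyme and no-compound control wells.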
SARS PLP yeast = inhibitors of SARS-CoV papain-like protease in yeast | AID 485353 | 330,000 tested, 0.19% active | Potency, µM (series often up to 32.9 µM), for the others: at the top dose activity, positive = growth rescue, usual class: activators | S. cerevisiae expressing SARS-CoV PLpro, growth rescue; calls by dose curve; further: 0% is about no effect; nearly all actives have a fitted effect of over 55% in size
Pf growth 48h = P. falciparum growth inhibition at 48 hours (one generation) | P. falciparum luciferase growth in erythrocytes, 48 h | Potency, µM (doses to about 28.7 µM), for the others: top-dose activity change, negative = inhibition, actives largely listed as inhibitors | 310,000 tested, 5.9% active; further: on the % scale 0 is the no-effect control and ±100 the full control effect
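Read-out is firefly luciferase luminescence from an integrated reporter in P. falciparum, so falling signal marks reduced parasite growth. Infected erythrocytes were at 2% hematocrit and 0.1% parasitemia (final) in Albumax-supplemented RPMI 1640.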
Pf growth 96h = P. falciparum growth inhibition at 96 hour, primary screen for plastid delayed-death inhibitors | AID 504834 | 320,000 tested, 6.9% active | P. falciparum luciferase reporter growth, 96 h | Potency, µM (doses to about 28.7 µM), without a hit: at the top dose activity change, negative = inhibition, actives largely listed as inhibitors; further: on the % scale 0 is the no-effect control and ±100 the full control effect
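Compounds incubated with erythrocytes infected by luciferase-expressing P. falciparum (2% hematocrit, 0.05% parasitemia final) for 96 hours, 37 C in 5% CO2. Growth inhibition scored as decreased luciferase luminescence.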
AmpC detergent = AmpC beta-lactamase inhibition with detergent present; Potency, µM (doses to about 114 µM), inactives show at the top dose activity change, negative = inhibition, usual class: inhibitors; P00811; AmpC hydrolysis of nitrocefin, absorbance 480 nm, 0.01% Triton; 370,000 tested, 0.041% active; AID 485294;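 further: 0% = no-compound wells and -100% = no-enzyme wells; nearly all actives have a fitted effect of over 25% in size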
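AmpC (5.3 nM in the dispensed reagent) in 20 mM phosphate pH 7.0 with 0.01% (detergent screen) or 0.0001% Triton X-100 was preincubated with compounds for 15 min at room temperature. Nitrocefin was then added from an 800 uM solution, and hydrolysis was followed at 480 nm.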
Active calls of the source: *; i = inactive; ? = inconclusive; nt = no result shown. Only some compounds are listed: those with a hit (about 12% of all), similar ones and a draw of the others. Unless noted, the call rests on the fitted dose curve; in most records, active means well fitted curve in the direction sought with a large enough effect; inconclusive means small, poorly fitted or top-dose-only effect, or another doubt; inactive means no such curve, though single readings can be large; an effect the other way counts as inactive or inconclusive. Potency means the concentration at half of the fitted maximal effect.

SMILES | Sm TGR inh | AmpC no deterg | SARS PLP yeast | Pf growth 48h | Pf growth 96h | AmpC detergent
CCCNc1cc(C)c(C#N)c2nc3ccccc3n12 | 5.7% | -17.8% | 25.2% | -0.8% | -23.1% | -6.2%
CC(=O)Oc1ccc(N(C(C)=O)S(=O)(=O)c2ccc(C)cc2C)c2ccccc12 | -2.7% | 1.7% | -14.0% | 8.28µM* | 2.62µM* | -12.7%
O=C(CN1C=NS(=O)(=O)c2ccccc21)Nc1ccc(Br)cc1 | 10.1% | nt | nt | nt | nt | 10.2%
Cn1c(C(=O)Nc2ccc(Cl)cc2)cc2cc(Cl)ccc21 | -31.9% | -21.3% | -8.5% | 2.9% | ? | -0.1%
CCn1c(SCC(=O)Nc2nc(-c3ccc(C)cc3)cs2)nnc1-c1ccccc1O | -2.2% | -8.0% | -11.8% | ? | -16.7% | 6.2%
CCOC(=O)C1(Cc2ccccc2C)CCCN(C(=O)c2ccccn2)C1 (configuration not stated) | ? | 44.7% | -3.2% | -3.9% | ? | 3.4%
Cn1c2ccccc2c2cc(C(=O)NNC(=O)CCl)sc21 | 39.8µM* | -6.0% | 7.7% | ? | 9.28µM* | 0.8%
O=C(N/N=C/c1cccnc1)c1ccc(S(=O)(=O)N2CCCCCC2)cc1 | 0.4% | 29.3% | -0.7% | 16.1% | 50.9% | -4.1%
COc1ccc(CN=Cc2c(C(F)(F)F)[nH][nH]c2=O)cc1 | 7.1% | -7.4% | 4.8% | nt | -14.0% | 1.0%
Cc1cc(C)c(S(=O)(=O)Nc2ccc(-c3ccc(N4CCC(C)CC4)nn3)cc2)cc1C | -7.4% | nt | nt | nt | nt | 19.7%
Nc1nonc1-n1nnc(C(=O)N/N=C/c2cc(Br)ccc2O)c1CNc1ccccc1 | 1.4% | -45.0% | ? | ? | ? | -5.2%
O=C1NC(=O)N(c2ccccc2F)C(=O)/C1=C/c1ccc(Sc2nc3ccccc3[nH]2)o1 | 7.08µM* | -41.3% | -4.0% | 0.1% | 83.5% | -9.9%
Cc1ccc(S(=O)(=O)N2CCC(C(=O)NCc3ccccc3Cl)CC2)cc1 | 9.7% | -25.8% | 7.1% | nt | 10.4µM* | 5.6%
C=C1C(=O)O[C@@H]2[C@@H]1CC/C(C)=C\CC[C@@]1(C)O[C@H]21 | nt | nt | nt | ? | 9.53µM* | nt
Cc1ccccc1CN(C)CC(=O)Nc1cccc(S(=O)(=O)N(C)c2ccccc2)c1 | 4.3% | 12.9% | -0.8% | ? | ? | -15.3%
Oc1ccccc1CNCc1ccccc1 | 6.9% | -6.4% | 0.0% | ? | ? | -10.5%
Cc1nc(CNC(=O)CC2C(=O)NCCN2Cc2ccoc2)nc2c1CCCC2 (configuration not stated) | 14.1µM* | -3.2% | -2.9% | 3.4% | -8.8% | -4.5%
CCCCC(=O)NC(NC(=O)CCCC)c1ccc(OCC(C)C)c(OC)c1 | 3.2% | -18.7% | 7.9% | 7.3% | -3.0% | 3.0%
CC(=O)c1cc(-c2ccccc2)n(CCC(=O)NC2CCCCC2)c1C | 5.2% | 10.4% | 0.2% | 2.8% | 10.4µM* | 3.8%
O=S(=O)(c1cccc2cccnc12)N1CCN(c2ccc(F)cc2)CC1 | 8.5% | -12.7% | -0.9% | -7.2% | 14.7µM* | 5.2%
CCCn1nnc(NC(=O)c2ccc(OC)cc2)n1 | -1.1% | -12.4% | ? | nt | 167.7% | ?
O=C(/C=C/c1ccco1)N(Cc1ccccc1F)C1CCS(=O)(=O)C1 (configuration not stated) | 10µM* | 3.9% | -7.0% | -1.5% | ? | -11.2%
CCCCN(CC)C(=O)CSc1nc2c(sc(=S)n2-c2ccc(OCC)cc2)c(=O)[nH]1 | -4.7% | -18.8% | -4.8% | ? | ? | 2.0%
CCOc1ccc(S(=O)(=O)N2CCN(C(=O)c3oc4ccc(OC)cc4c3C)CC2)cc1 | 1.2% | 74.8% | -2.6% | 10.4µM* | ? | ?
Cc1cc(-c2ccco2)n(-c2ccccc2)n1 | 3.98µM* | -15.3% | 4.9% | nt | nt | ?
